Results reported in article PMC4552634, “A New Set of Chemical Starting Points with Plasmodium falciparum Transmission-Blocking Potential for Antimalarial Drug Discovery” (PLoS ONE, 2015).
The campaign covered roughly 13,000 compounds. About 3,200 (25%) showed an effect of 50% or more. The list shows a part of the results.

What follows are molecules tested on P. falciparum stage V gametocytes. Details: 48 h, 5 µM; inhibitor.
Parameters: BacTiter-Glo ATP luminescence viability of purified stage V gametocytes in 384-well plates, per cent inhibition versus DMSO

First: CCC[C@@H]([C@@H](CC1CCCCC1)C(=O)N[C@H](C(=O)Nc1nccc(N)n1)C(C)(C)C)N(O)C=O [TCMDC-138127]
Second: Cc1cc(N[C@@H](Cc2ccccc2)C(=O)NCCOc2ccccc2)nc(NCC2CCCCC2)n1 [TCMDC-134933]
The “% Inhibition” value of the first is higher: 6.724% for the first, -5.307% for the second.

Compared with `NC12CC3CC(CC(C3)C1)C2` [TCMDC-125869], `CCN1CCC(N2CCC(C(=O)Nc3cccc(-c4cccc(Cl)c4)c3)CC2)CC1` [TCMDC-124650] is higher in “% Inhibition” value: 6.577% for the first, 24.3% for the second.

Going from `CC(C)NC(=O)c1cccc(-c2cccc(OCCN3CCSCC3c3ccccc3)c2)c1` (centres unmarked) [TCMDC-134384] to `Cc1cccc(CNc2nc(C)cc(N[C@@H](Cc3ccccc3)C(=O)NCCOc3ccccc3)n2)c1` [TCMDC-134888], the “% Inhibition” value falls from 34.28% to 18.91%.

First: O=C(/C=C/c1ccc(Cl)c(Cl)c1)Nc1cccc(CN2CCC(c3c[nH]c4ccc(O)cc34)CC2)c1 [TCMDC-139634]
Second: Cc1cccc2[nH]cc(C3CCN(CC4CCC(NC(=O)/C=C/c5ccc(Cl)c(Cl)c5)CC4)CC3)c12 (centres unmarked) [TCMDC-140137]
The “% Inhibition” value of the first is lower: -96.41% for the first, 108% for the second.

Going from `COC(=O)CCCCOc1cc(Cc2cnc(N)nc2N)cc(OC)c1OC` [TCMDC-138041] to `CCCc1cc(Cc2cnc(N)nc2N)cc(CCC)c1OCCCCC(=O)OCC` [TCMDC-137294], the “% Inhibition” value falls from 1.908% to 0.6782%.

Compared with `Cc1cccc2c(C3CCN(CC4CCC(NC(=O)/C=C/c5ccc(Cl)c(Cl)c5)CC4)CC3)c[nH]c12` (centres unmarked) [TCMDC-139639], `O=C(/C=C/c1ccc(Cl)c(Cl)c1)NC1CCC(CN2CCC(c3coc4ccccc34)CC2)CC1` (centres unmarked) [TCMDC-140260] is lower in “% Inhibition” value: 73.81% for the first, -37.97% for the second.

Compared with `COc1cc2c(C3CCN(CC4CCC(NC(=O)/C=C/c5ccc(Cl)c(Cl)c5)CC4)CC3)c[nH]c2cn1` (centres unmarked) [TCMDC-140245], `CC(C)(C)c1ccc(C(=O)NC2CCC(CCN3CCc4ccc(S(C)(=O)=O)cc4CC3)CC2)cc1C(F)(F)F` (centres unmarked) [TCMDC-141428] is lower in “% Inhibition” value: 13.08% for the first, -32.14% for the second.

First: COc1ccc2nccc(NC(=O)N3CCC(NCc4cc5ccccc5[nH]4)CC3)c2n1 [TCMDC-140671]
Second: CCCCc1ccc(C(=O)NC2CCN(C[C@H](O)c3ccnc4ccc(OC)cc34)CC2)cc1 [TCMDC-141040]
The “% Inhibition” value of the first is lower: -10.57% for the first, -10.19% for the second.

Going from `Cc1cc(Cl)ccc1N(Cc1ccccc1)c1ccnc(Cl)n1` [TCMDC-138722] to `Cc1ccc(-c2ccc(Cl)cc2Oc2cnc(N)nc2N)o1` [TCMDC-132599], the “% Inhibition” value rises from -10.33% to 4.58%.

First: Cc1cc(C)nc(-n2[nH]c(C)c(Cc3ccc(C(C)(C)C)cc3)c2=O)n1 [TCMDC-125382]
Second: COc1ccc(CN2CCCN(Cc3cccc(C(=O)Nc4ccc(C(C)(C)C)cc4)c3)CC2)cc1 [TCMDC-135986]
The “% Inhibition” value of the first is higher: 16.36% for the first, 5.589% for the second.

Compared with `O=C(Nc1ccc(N2CCNCC2)cc1)c1ccn2ncc(-c3cccc(Cl)c3)c2n1` [TCMDC-132663], `Oc1ccc(CCNc2nc(NCc3ccccc3-c3cccc(Cl)c3)nc(N3CCNCC3)n2)cc1` [TCMDC-133784] is lower in “% Inhibition” value: 113.1% for the first, -2.358% for the second.

Compared with `O=C(Nc1cccc(Cl)c1)c1cnc(N2CCN(c3ccncc3)CC2)c(Cl)c1` [TCMDC-134600], `O=C(Nc1cccc(-c2ccc(-c3nc4ccccc4[nH]3)cc2)c1)c1ccncc1` [TCMDC-136962] is lower in “% Inhibition” value: 12.94% for the first, -14.71% for the second.

First: O=C(Nc1ccc(Cn2nc(Cl)c(N3CCNCC3)cc2=O)cc1)Nc1ccc(-c2ccccc2)cc1 [TCMDC-141700]
Second: O=C(Nc1ccc(Cn2nc(Cl)c(N3CCCNCC3)cc2=O)cc1)Nc1ccc(-c2ccccc2)cc1 [TCMDC-141696]
The “% Inhibition” value of the first is lower: -30.94% for the first, -10.1% for the second.

Going from `O=C(Nc1ccc(Cn2nc(Cl)c(N3CCCNCC3)cc2=O)cc1)c1ccc(-c2ccccc2)cc1` [TCMDC-141693] to `O=C(Nc1ccc(-c2ccccc2)cc1)Nc1cccc(Cn2nc(Cl)c(N3CCCNCC3)cc2=O)c1` [TCMDC-141695], the “% Inhibition” value falls from 29.71% to 3.325%.

First: Cc1ccc(Cn2nc(Cl)c(N3CCCNCC3)cc2=O)cc1NC(=O)Nc1ccc(-c2ccccc2)cc1 [TCMDC-141697]
Second: Cc1ccc(Cn2nc(Cl)c(N3CCNCC3)cc2=O)cc1NC(=O)Nc1ccc(-c2ccccc2)cc1 [TCMDC-141698]
The “% Inhibition” value of the first is lower: 91.1% for the first, 114.4% for the second.

Going from `Cc1c(Cn2nc(Cl)c(N3CCNCC3)cc2=O)cccc1NC(=O)Nc1ccc(-c2ccccc2)cc1` [TCMDC-141699] to `O=C(Nc1ccc(-c2ccccc2)cc1)Nc1cccc(Cn2nc(Cl)c(N3CCNCC3)cc2=O)c1` [TCMDC-141694], the “% Inhibition” value falls from 65.88% to -35.56%.

Going from `COc1ccc(NC(=O)Nc2ccc(-c3ccccc3)cc2)cc1Cn1nc(Cl)c(N2CCCNCC2)cc1=O` [TCMDC-141724] to `O=C(Nc1ccc(-c2ccccc2)cc1)Nc1cccc(Cn2cnc(N3CCCNCC3)cc2=O)c1` [TCMDC-133363], the “% Inhibition” value falls from 21.4% to -19.33%.

Going from `Cc1ccc(Cn2cnc(N3CC(C)NC(C)C3)cc2=O)cc1NC(=O)Nc1ccc(-c2ccccc2)cc1` (centres unmarked) [TCMDC-133371] to `Cc1ccc(Cn2nc(N3CCNCC3)ccc2=O)cc1NC(=O)Nc1ccc(-c2ccccc2)cc1` [TCMDC-132580], the “% Inhibition” value rises from 24.76% to 107.8%.

Compared with `CCc1c(C)nc(-n2nc(C)cc2NC(=O)CC(c2ccccc2)c2ccccc2)[nH]c1=O` [TCMDC-124933], `Cc1cc(N[C@@H](Cc2ccccc2)C(=O)NCCOc2ccccc2)nc(NCc2ccccc2C)n1` [TCMDC-134906] is higher in “% Inhibition” value: -29.94% for the first, -0.6796% for the second.

First: NC(=O)Nc1ccc2c(Nc3ccc(OCc4ccccc4)cc3)ncnc2c1 [TCMDC-131937]
Second: Cc1cc(N[C@@H](Cc2ccccc2)C(=O)NCCOc2ccccc2)nc(Nc2ccccc2)n1 [TCMDC-134735]
The “% Inhibition” value of the first is higher: 13.28% for the first, 6.483% for the second.

First: Cc1ccc2sc(N(CCCn3ccnc3)C(=O)c3ccco3)nc2c1C [TCMDC-124922]
Second: COc1ccc(CC2(c3ccc(F)cc3)N=C(N)N(CCCc3cccnc3)C2=O)cc1 (centres unmarked) [TCMDC-136541]
The “% Inhibition” value of the first is higher: 21.61% for the first, 12.34% for the second.

First: O=C(Cc1cccnc1)Nc1cccc(-c2cccc(-c3nc4ccc(C(F)(F)F)cc4[nH]3)c2)c1 [TCMDC-136815]
Second: Cc1cc(N[C@@H](Cc2ccccc2)C(=O)NCCOc2ccccc2)nc(NCCc2ccc(F)cc2)n1 [TCMDC-134789]
The “% Inhibition” value of the first is lower: 21.33% for the first, 64.78% for the second.

First: COc1ccc(CN2CCN(CCCCNC(=O)c3ccc(NC(=O)c4ccc(Cl)cc4)cc3)CC2)c(OC)c1 [TCMDC-138280]
Second: CN1CCc2ccc(NC(=O)Nc3cccc(C(=O)c4ccccc4)c3)cc2C1 [TCMDC-139177]
The “% Inhibition” value of the first is higher: 2.758% for the first, -22.18% for the second.

First: Cc1cc(N[C@@H](CC(C)C)C(=O)NCCOc2ccccc2)nc(NCCOc2ccccc2)n1 [TCMDC-134761]
Second: Cc1cc(N[C@@H](CC(C)C)C(=O)NCCOc2ccccc2)nc(NCCc2ccccc2)n1 [TCMDC-134871]
The “% Inhibition” value of the first is lower: 40.02% for the first, 94.75% for the second.

Compared with `Cc1cc(N[C@@H](Cc2ccccc2)C(=O)NCCOc2ccccc2)nc(NCCc2cccs2)n1` [TCMDC-134813], `Cc1cc(N[C@@H](Cc2ccccc2)C(=O)NCc2cccs2)nc(NCCOc2ccccc2)n1` [TCMDC-134758] is lower in “% Inhibition” value: 64.23% for the first, 28.84% for the second.

Compared with `CCCC(C)Nc1nc(C)cc(N[C@@H](Cc2ccccc2)C(=O)NCCOc2ccccc2)n1` (some centres unmarked) [TCMDC-134765], `Cc1cc(N[C@@H](Cc2ccccc2)C(=O)NCCOc2ccccc2)nc(NCCc2ccccn2)n1` [TCMDC-134748] is higher in “% Inhibition” value: -43.65% for the first, 75.62% for the second.

Going from `Cc1cc(N[C@@H](CC(C)C)C(=O)NCCOc2ccccc2)nc(NCCc2ccc(F)cc2)n1` [TCMDC-134795] to `Cc1cc(N[C@@H](Cc2ccccc2)C(=O)NCCOc2ccccc2)nc(NCCc2ccccc2)n1` [TCMDC-134869], the “% Inhibition” value falls from 47.6% to 38.23%.

Going from `Brc1cc(Br)c2c(c1)C(NCCCNc1nc3ncccc3[nH]1)CCN2` (centres unmarked) [TCMDC-140066] to `CCCCSc1ccc2nc(-c3c[nH]c4ccc(C#N)cc34)cn2c1` [TCMDC-134704], the “% Inhibition” value rises from -91.96% to -54.07%.

Going from `C/C=C1/CN2CC[C@H]1C[C@H]2[C@H](O)c1ccnc2ccc(OC)cc12` [TCMDC-138265] to `COc1ccc(N2CCN(c3nc(N)c4cc(OC)c(OC)cc4n3)CC2C)cc1` (centres unmarked) [TCMDC-131887], the “% Inhibition” value falls from 0.1494% to -85.18%.

First: CC(C)c1cc(C(=O)N[C@@H](Cc2ccccc2)[C@H](O)CNC2CCCCC2)cc(N2CCCC2=O)c1 [TCMDC-138861]
Second: COc1cc2nc(N3CCC(CNC(=O)c4cc5ccccc5s4)CC3)nc(N)c2cc1OC [TCMDC-138189]
The “% Inhibition” value of the first is higher: 41.96% for the first, 0.3187% for the second.

Going from `Cc1cc(N[C@@H](Cc2ccccc2)C(=O)NCCc2ccccc2)nc(NCCOc2ccccc2)n1` [TCMDC-134879] to `Cc1cc(N[C@@H](Cc2ccccc2)C(=O)NCCOc2ccccc2)nc(NCCOc2ccccc2)n1` [TCMDC-134759], the “% Inhibition” value rises from 65.02% to 76.97%.

First: COc1cc2sc(=NC(=O)c3cccc([N+](=O)[O-])c3)n(C)c2cc1OC [TCMDC-123526]
Second: COc1cc2nc(N3CCN(C(=O)c4cccc(I)c4)CC3)nc(N)c2cc1OC [TCMDC-131895]
The “% Inhibition” value of the first is lower: 16.54% for the first, 98.03% for the second.

Going from `CC1(C)N=C(N)N=C(N)N1OCc1cccc2c1ccc1ccccc12` [TCMDC-131327] to `COc1cc2nc(N3CCN(c4cc(C)ccc4C)CC3)nc(N)c2cc1OC` [TCMDC-125298], the “% Inhibition” value falls from 39.55% to -12.09%.

First: COc1cc2nc(N3CCC(CNC(=O)c4cc(Br)c(Br)s4)CC3)nc(N)c2cc1OC.O=C(O)C(F)(F)F [TCMDC-138213]
Second: COc1cc2nc(N3CCN(C(=O)c4c(Cl)nsc4-c4ccccc4Cl)CC3)nc(N)c2cc1OC.O=C(O)C(F)(F)F [TCMDC-138186]
The “% Inhibition” value of the first is lower: -9.659% for the first, 103.1% for the second.

First: COc1cc2nc(N3CCN(c4nc(N)c5cc(OC)c(OC)cc5n4)CC3)nc(N)c2cc1OC [TCMDC-123865]
Second: COc1cc2nc(NCC3CCN(c4nc(N)c5cc(OC)c(OC)cc5n4)CC3)nc(N)c2cc1OC [TCMDC-138723]
The “% Inhibition” value of the first is higher: 116.7% for the first, 112.2% for the second.

For `COc1cc2nc(N3CCN(C(=O)c4ccc(N(C(=O)OC(C)(C)C)C(=O)OC(C)(C)C)cc4)CC3)nc(N)c2cc1OC` [TCMDC-131899], the “% Inhibition” value was 9.334%.
